“And” between values parts separate entries of the source, which are not always exact repeats. Equal values may be shown once. Records with an inconclusive call do not appear. Entries that show only a call come without a potency. Where a structure was tested more than once in an assay, its records may differ in their call. The source made the active and inactive calls. Unless noted, calls come from the whole dose curve; as a rule, active = well fitted curve in the direction sought with a large enough effect in the repeat runs; inconclusive = weak or mixed curves; inactive = no such curve, though single readings can be large; an effect the other way counts as inactive or inconclusive.
Molecular target: Androgen receptor (Homo sapiens) (UniProt P10275)
Sequence (P10275 whole entry, looked up): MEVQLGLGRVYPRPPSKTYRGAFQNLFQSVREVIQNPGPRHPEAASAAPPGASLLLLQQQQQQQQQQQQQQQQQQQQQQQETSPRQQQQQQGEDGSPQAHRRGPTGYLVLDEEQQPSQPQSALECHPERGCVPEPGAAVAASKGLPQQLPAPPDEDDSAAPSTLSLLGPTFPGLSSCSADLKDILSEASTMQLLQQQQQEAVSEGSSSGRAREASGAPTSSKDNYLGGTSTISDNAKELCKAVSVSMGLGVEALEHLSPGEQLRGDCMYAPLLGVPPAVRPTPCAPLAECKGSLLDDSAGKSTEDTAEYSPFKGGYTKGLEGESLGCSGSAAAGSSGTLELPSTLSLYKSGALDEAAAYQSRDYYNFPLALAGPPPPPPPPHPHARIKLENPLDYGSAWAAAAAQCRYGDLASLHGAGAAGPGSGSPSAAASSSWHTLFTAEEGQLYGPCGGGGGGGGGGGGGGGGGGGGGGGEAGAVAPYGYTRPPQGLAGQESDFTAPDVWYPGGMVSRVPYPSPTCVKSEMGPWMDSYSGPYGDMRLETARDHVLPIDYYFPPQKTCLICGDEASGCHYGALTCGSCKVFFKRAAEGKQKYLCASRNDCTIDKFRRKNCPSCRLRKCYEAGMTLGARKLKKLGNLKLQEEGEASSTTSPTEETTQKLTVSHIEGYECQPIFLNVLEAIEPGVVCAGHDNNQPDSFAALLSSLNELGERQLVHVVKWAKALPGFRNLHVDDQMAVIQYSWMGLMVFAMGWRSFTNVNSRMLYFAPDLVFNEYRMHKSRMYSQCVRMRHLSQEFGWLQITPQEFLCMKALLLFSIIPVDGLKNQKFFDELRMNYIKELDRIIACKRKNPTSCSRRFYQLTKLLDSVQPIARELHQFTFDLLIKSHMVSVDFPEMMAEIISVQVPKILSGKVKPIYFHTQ
Assay: qHTS assay to identify small molecule agonists of the androgen receptor (AR) signaling pathway (AID 743036; active = well fitted activation curve with a large enough effect in the signal ratio in the repeat runs, with a control signal flat, not every such curve was filed as active; the % refers to the signal ratio)
Settings: HEK293 AR-UAS-bla GripTite, beta-lactamase FRET ratio, 16 h; series mostly up to 62.4 µM; activation: at the top concentration
Procedure, shortened: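 Fluorescence from a beta-lactamase FRET substrate served as read-out in AR-UAS-bla GripTite HEK293 cells. Cells were treated with DMSO-dissolved compounds for 16 h at 37C, then with LiveBLAzer B/G substrate for 2 h at room temperature.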
For `CO[Si](CCCNCCN)(OC)OC`, the Potency was “inactive”. With `OCC(O)CS` (stereo unspecified) the Potency was “inactive”. In the case of `CCCOCC(C)O` (stereo unspecified), the Potency is reported as “inactive”. With `CCCN(CCC)C(=O)SCC` the “activation” value was 3.8% (inactive). With `O=[N+]([O-])c1cc(C(F)(F)F)ccc1Cl` the Potency was “inactive”. With `CC(C=O)Cc1ccc(C(C)(C)C)cc1` (stereo unspecified) the Potency was “inactive”. For `CC(C)(CO)CO`, the Potency was “inactive”. With `O=[N+]([O-])c1ccccc1C(F)(F)F` the Potency was “inactive”.

Molecular target: Androgen receptor (Homo sapiens) (UniProt P10275)
Assay: qHTS assay to identify small molecule agonists of the androgen receptor (AR) signaling pathway using the MDA cell line (AID 743040; note: nearly all actives have a fitted effect of over 20% in size)
Settings: MDA-kb2 AR-luc cells, MMTV luciferase, 16 h; at 70.3 µM (top of the series); stronger effect = higher value
Procedure, shortened: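 Luminescence from ONE-Glo, read after 30 min at room temperature, reflects MMTV-driven luciferase in MDA-kb2 cells (AR- and GR-responsive). Treatment lasted 16 h at 37C, 0% CO2.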
For `Nc1nc(N)c2nc(-c3ccccc3)c(N)nc2n1`, the activity change was 18% (inactive). For `Cc1ccccc1Cl`, the activity change was -0.0268% (inactive). With `Cc1ccc(C(C)C)cc1` the activity change was 1.12% (inactive). With `CO[Si](CCCNCCN)(OC)OC` the activity change was -2.52% (inactive). For `OCC(O)CS` (stereo unspecified), the activity change was 0.512% (inactive). With `CCCOCC(C)O` (stereo unspecified) the activity change was -0.141% (active) and -0.54% (inactive). In the case of `CCCN(CCC)C(=O)SCC`, the activity change is reported as 1.01% (inactive). In the case of `O=[N+]([O-])c1cc(C(F)(F)F)ccc1Cl`, the activity change is reported as -0.292% (inactive). For `CC(C=O)Cc1ccc(C(C)(C)C)cc1` (stereo unspecified), the activity change was -2.03% (inactive) and -1.92% (inactive). In the case of `CC(C)(CO)CO`, the activity change is reported as 0.0392% (inactive) and -0.381% (inactive). In the case of `O=[N+]([O-])c1ccccc1C(F)(F)F`, the activity change is reported as 0.939% (inactive) and 0.0136% (inactive).

Same assay, conditions: MDA-kb2 AR-luc cells, MMTV luciferase, 16 h; at 95 µM (top of the series); stronger effect = higher value
With `Cc1ccccc1Cl` the activity change was -0.806% (inactive). With `Cc1ccc(C(C)C)cc1` the activity change was 0.115% (inactive). In the case of `CO[Si](CCCNCCN)(OC)OC`, the activity change is reported as 0.325% (inactive). With `CCCN(CCC)C(=O)SCC` the activity change was -1.98% (inactive). For `O=[N+]([O-])c1cc(C(F)(F)F)ccc1Cl`, the activity change was 5.79% (inactive).

Tested on: not listed separately
Assay: qHTS assay to identify small molecule antagonists of the androgen receptor (AR) signaling pathway using the MDA cell line - cell viability counter screen (AID 743041; note: nearly all actives have a fitted effect of over 45% in size; note: potency is the fitted concentration of half-maximal effect)
Settings: MDA-kb2 viability, CellTiter-Fluor, 16 h, cells co-treated with R1881 androgen agonist; series mostly up to 70.3 µM; viability change, negative = cytotoxic: at the top concentration
Procedure, shortened: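 Viability counter screen run alongside the AR antagonist reporter: cells seeded 5 h before compound, R1881 added, 16 h incubation at 37C without CO2, fluorescent CellTiter-Fluor signal quantified.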
In the case of `CS(=O)(=O)c1ccc(Cl)cc1`, the Potency is reported as “inactive”. For `Nc1nc(N)c2nc(-c3ccccc3)c(N)nc2n1`, the “viability change, negative = cytotoxic” value was 11% [at 95 µM] (inactive). In the case of `C=C(C)CC(C)(C)C`, the Potency is reported as “inactive”. In the case of `Cc1ncc(CO)c(CO)c1O`, the Potency is reported as “inactive”. In the case of `O=C1OC(=O)c2c(Cl)c(Cl)c(Cl)c(Cl)c21`, the Potency is reported as “inactive”. In the case of `NC(=O)c1ncn([C@@H]2O[C@H](CO)[C@@H](O)[C@H]2O)n1`, the Potency is reported as “inactive”. In the case of `CN1CCCC1=O`, the Potency is reported as “inactive”. For `Cc1ccccc1Cl`, the Potency was “inactive”. For `NCCNCCNCCN`, the Potency was “inactive”. For `Cc1cc(C)cc(O)c1`, the Potency was “inactive”. In the case of `CCCCCCCCO`, the Potency is reported as “inactive”. With `Cc1ccc(C(C)C)cc1` the Potency was “inactive”. For `Cc1cc(CC(=O)O)n(C)c1C(=O)c1ccc(Cl)cc1`, the Potency was “inactive”. With `NC(N)=S` the Potency was “inactive”. With `Nc1cccc(N)n1` the Potency was “inactive”. For `Cc1ccccc1C=O`, the “viability change, negative = cytotoxic” value was -3.17% (inactive). In the case of `Cc1ccncc1`, the Potency is reported as “inactive”. In the case of `NC(=O)NC(N)=O`, the Potency is reported as “inactive”. In the case of `CO[Si](CCCNCCN)(OC)OC`, the Potency is reported as “inactive”. For `CC(=O)OCCC(C)C`, the Potency was “inactive”. With `CN=C(NC#N)NCCSCc1nc[nH]c1C` the “viability change, negative = cytotoxic” value was -6.38% (inactive). With `OCC(O)CS` (stereo unspecified) the Potency was “inactive”. For `O=C1C(N(CO)C(=O)NCO)N(CO)C(=O)N1CO` (stereo unspecified), the Potency was “inactive”. In the case of `COC(=O)/C=C\C(=O)OC`, the “viability change, negative = cytotoxic” value is reported as 1.62% (inactive). With `C[n+]1ccn(CCO)c1` the Potency was “inactive”. In the case of `COc1c2ccoc2cc2oc(=O)ccc12`, the Potency is reported as “inactive”. For `CC(=O)C(C)C`, the Potency was “inactive”. In the case of `c1cnc2c(c1)ccc1cccnc12`, the Potency is reported as 49 µM (active) and 30.6 µM (active). With `CCCOCC(C)O` (stereo unspecified) the Potency was “inactive”. For `CC1(C)C(=O)N(Cl)C(=O)N1Cl`, the Potency was “inactive”. In the case of `CCCN(CCC)C(=O)SCC`, the Potency is reported as “inactive”. In the case of `CC(C=O)Cc1ccc(C(C)(C)C)cc1` (stereo unspecified), the Potency is reported as “inactive”. For `CC(C)(CO)CO`, the Potency was “inactive”. In the case of `N#CCC(=O)O`, the Potency is reported as “inactive”. With `COc1c(Cl)ccc(Cl)c1C(=O)O` the Potency was “inactive”. With `O=[N+]([O-])c1ccccc1C(F)(F)F` the Potency was “inactive”. In the case of `OCCOCCOCCOCCOCCO`, the Potency is reported as “inactive”.

— PubChem BioAssay (Tox21)
